Screening results (PubChem BioAssay)
Hits are enriched below; roughly 2.8% of the tested compounds scored in any of these assays.
PI5P4K alpha inh: PI5P4K alpha (human) kinase inhibition. max response, %. AID 652105. PI5P4Kalpha enzyme, ADP-Glo luminescence, 60 min; active compounds read low. 1.2% of 330,000 active. P48426; active = max response of -50% or lower; inconclusive = between -30% and -50%; inactive = -30% or higher; note: value at the top dose of about 77 µM
Target sequence (P48426 whole entry, looked up): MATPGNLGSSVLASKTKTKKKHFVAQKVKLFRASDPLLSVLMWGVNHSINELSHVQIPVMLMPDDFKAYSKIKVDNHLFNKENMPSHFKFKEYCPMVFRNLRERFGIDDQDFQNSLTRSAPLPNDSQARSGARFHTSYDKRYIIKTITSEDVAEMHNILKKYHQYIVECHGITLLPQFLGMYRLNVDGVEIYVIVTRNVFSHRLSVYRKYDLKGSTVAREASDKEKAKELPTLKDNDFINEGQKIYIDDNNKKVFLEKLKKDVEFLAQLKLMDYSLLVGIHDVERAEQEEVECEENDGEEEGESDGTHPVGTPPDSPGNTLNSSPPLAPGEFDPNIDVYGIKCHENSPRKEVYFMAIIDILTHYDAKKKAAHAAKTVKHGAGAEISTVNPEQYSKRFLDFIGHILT
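Reactions run in 0.038 M HEPES pH 7.4, 0.28 mM EGTA, 0.1% CHAPS and 5% DMSO, with PI5P4Kalpha, substrate, compound and 5 microM ATP final, one hour at room temperature. Readout is ADP-Glo luminescence.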
WRN helicase inh-1: inhibitors of human WRN helicase; Q14191; WRN helicase unwinding, fluorescent forked duplex, kinetic; Potency, µM (top dose mostly 114 µM), hits mostly inhibitors; 0.46% of 360,000 active; note: nearly all actives have a fitted effect of over 55% in size
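Fluorescence dequenching readout, ex 525 nm/em 598 nm, kinetic mode: forked duplex DNA (100 nM final) with adjacent fluorophore and quencher unwound by WRN (20 nM final) with 2 mM ATP. Compound preincubation 15 min, room temperature.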
POLI inh: DNA polymerase iota (human) inhibition; AID 588590; 1% of 390,000 active; Potency, µM (titrated, usually from 115 µM), most hits filed as inhibitors; Pol iota fluorescent replication assay, 10 min; Q9UNA4
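Pol iota at 10 nM preincubated 15 min with compounds at room temperature; reaction started with fluorescent substrate, 50 nM final. Fluorescence read kinetically at 0 and 10 min; buffer-only wells as negative control.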
POLB inh: blocks human DNA polymerase beta activity. Pol beta primer extension/strand displacement, fluorescence kinetic. Potency, µM (highest dose often 114 µM), hits mostly inhibitors. 1.3% of 340,000 active. AID 485314
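Preincubation: enzyme (10 nM) with compound, 15 min, RT. Reaction: substrate added to 50 nM final. Reads: 0 and 10 min. Analysis: normalized, Hill fit.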
Pol kappa inh-1: DNA polymerase kappa (human) inhibition; purified Pol kappa, fluorescent DNA synthesis assay, 10 min; 0.53% of 400,000 active; Potency, µM (highest dose often 107 µM), actives largely listed as inhibitors; Q9UBT6; AID 588579
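Kinetic fluorescence readout at 0 and 10 min followed reaction start with substrate at 50 nM final. Beforehand, enzyme (10 nM Pol kappa) stood 15 min with compound at room temperature; buffer-only wells were negative controls.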
Pol eta inh-1: DNA polymerase eta (human) inhibition; Q9Y253; recombinant Pol eta, fluorescent DNA replication assay; Potency, µM (doses to about 114 µM), usual class: inhibitors; 1.2% of 390,000 active; AID 588591
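Pol eta at 10 nM preincubated with compounds 15 min at room temperature; reaction started with fluorescent substrate (50 nM final) and read kinetically at 0 and 10 min.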
Pol kappa inh-2: Pol kappa (human) inhibition, cherry-pick confirmation. 76% of 920 active. Potency, µM, usual class: inhibitors. shares compounds with Pol eta inh-1. purified Pol-kappa, fluorescent strand-displacement substrate
Pol eta inh-2: Pol eta (human) inhibition, cherry-pick confirmation; Pol eta primer extension, TAMRA/BHQ fluorescence, 10 min; 64% of 2,600 active; AID 720502; shares compounds with Pol eta inh-1; Potency, µM, usual class: inhibitors
WRN helicase inh-2: WRN helicase inhibition, cherry-pick retest | shares compounds with WRN helicase inh-1 | WRN helicase DNA unwinding, fluorescence kinetic | Potency, µM (series often up to 57.1 µM), most hits filed as inhibitors | 63% of 610 active; note: nearly all actives have a fitted effect of over 65% in size
TO DNA binding: counter-screen for WRN helicase inhibitors: DNA binding. thiazole orange DNA binding displacement, fluorescence. shares compounds with WRN helicase inh-1. 10% of 610 active. Potency, µM (highest dose often 57.1 µM), most hits filed as inhibitors;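 note: drop in dye fluorescence marks compound binding to DNA; nearly all actives have a fitted effect of over 60% in size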
BLM counter: BLM helicase inhibition, WRN selectivity check; shares compounds with WRN helicase inh-1; Recombinant BLM helicase DNA unwinding, red fluorescence; Potency, µM (doses to about 57.1 µM), most hits filed as inhibitors; 60% of 610 active; note: nearly all actives have a fitted effect of over 60% in size
Of the large screens only hits and unclear results are named; the others gave an inactive call (follow-up assays come after a bar, where shown). Unless noted, calls come from the whole dose curve; as a rule, active = well fitted curve in the direction sought with a large enough effect; inconclusive = small, poorly fitted or top-dose-only effect, or another doubt; inactive = no such curve, though single readings can be large; an effect the other way counts as inactive or inconclusive.

COc1ccc(C(c2c(C)[nH][nH]c2=O)c2c(C)[nH][nH]c2=O)cc1Br	POLI inh inconclusive
Cc1ccc(S(=O)(=O)N2CCN(c3nc(-c4ccc(CN5CCOCC5)s4)nc4ccccc34)CC2)cc1	none (no result: PI5P4K alpha inh, WRN helicase inh-1, POLB inh, Pol eta inh-1)
CC1(C(=O)O)CCCN1C(=O)c1cccc(F)c1 (stereo not drawn)	none (no result: POLI inh, POLB inh, Pol kappa inh-1, Pol eta inh-1)
Cc1oc(/N=C/c2cccc3ccccc23)c(C#N)c1C	WRN helicase inh-1 inconclusive, POLI inh 22.4µM, Pol kappa inh-1 inconclusive, Pol eta inh-1 25.1µM (no result: PI5P4K alpha inh) | Pol eta inh-2 47.8
COc1ccc(Sc2ccc(/C=C3\C(=O)NN(c4ccccc4)C3=O)o2)cc1	PI5P4K alpha inh inconclusive, WRN helicase inh-1 inconclusive, POLI inh 18µM, POLB inh 45µM, Pol kappa inh-1 inconclusive, Pol eta inh-1 25µM | Pol eta inh-2 inconclusive | WRN helicase inh-2 22µM | TO DNA binding inactive | BLM counter 22µM
COc1ccc(CN2CCNC(=O)C2CC(=O)N(C)C2CCOCC2)cc1OC (stereo not drawn)	none (no result: POLI inh, POLB inh, Pol kappa inh-1)
COc1cc(Cl)c(C)cc1NC(=O)c1cc2c(=O)oc3ccccc3c2s1	POLI inh inconclusive (no result: PI5P4K alpha inh, WRN helicase inh-1)
CN(C)S(=O)(=O)c1ccc2c(c1)nnn2CCNC(=O)Nc1ccc(Cl)cc1	none (no result: PI5P4K alpha inh, WRN helicase inh-1)
CCC(C)(C)NC(=O)c1ccc(Sc2nncn2C)c([N+](=O)[O-])c1	POLB inh inconclusive
Cc1nc2ccc(-c3nc4ccc(N)cc4[nH]3)cc2[nH]1	WRN helicase inh-1 inconclusive, POLI inh 18µM, POLB inh 13µM, Pol kappa inh-1 50µM, Pol eta inh-1 inconclusive | Pol kappa inh-2 inconclusive
CCn1c2ccccc2c2cc(/C=N/NC(=O)c3ccc(O)cc3)ccc21	POLI inh inconclusive, POLB inh inconclusive, Pol kappa inh-1 inconclusive, Pol eta inh-1 inconclusive
CC(C)c1ccc(OCc2ccc(C(=O)O)o2)cc1	POLI inh inconclusive, POLB inh 10µM, Pol eta inh-1 22µM | Pol kappa inh-2 42 | Pol eta inh-2 inconclusive
O=C(COC(=O)c1ccccc1Nc1cccc(C(F)(F)F)c1)NCc1ccco1	PI5P4K alpha inh inconclusive, POLI inh inconclusive, POLB inh 40µM, Pol kappa inh-1 inconclusive, Pol eta inh-1 20µM | Pol eta inh-2 67
Cc1ccc(OCc2ccoc2C(=O)O)cc1C	POLI inh inconclusive, POLB inh 18µM, Pol kappa inh-1 inconclusive, Pol eta inh-1 7.1µM | Pol eta inh-2 inconclusive
CC(=O)COC(=O)C1CCN(S(=O)(=O)c2cc([N+](=O)[O-])ccc2Cl)CC1	PI5P4K alpha inh -53, POLI inh inconclusive, POLB inh 28µM, Pol kappa inh-1 inconclusive, Pol eta inh-1 32µM | Pol eta inh-2 inconclusive
Cc1oc2cc3oc(=O)c(CC(=O)NCc4ccccc4)c(C)c3cc2c1C	none (no result: PI5P4K alpha inh, WRN helicase inh-1)
CCc1ccc(NC(=O)C(=O)NCC(c2cccnc2)N2CCN(c3ccc(F)cc3)CC2)cc1 (stereo not drawn)	none (no result: PI5P4K alpha inh, WRN helicase inh-1)
Cc1c(C#N)c(O)[nH]c(=O)c1N=Nc1ccc(S(N)(=O)=O)cc1	PI5P4K alpha inh -76.3, WRN helicase inh-1 inconclusive, POLI inh inconclusive, Pol eta inh-1 25.1µM | Pol kappa inh-2 inconclusive | Pol eta inh-2 84.9
COc1cccc(C2=Cc3ccc(F)cc3C(CC(C)=O)N2c2ccc(C#CC3(O)CCCCC3)cc2)c1 (stereo not drawn)	none (no result: POLI inh, POLB inh, Pol kappa inh-1, Pol eta inh-1)
CC1(C)CC(=O)C2=C(C1)c1c(ccc3ccccc13)NC2c1cc([N+](=O)[O-])cc([N+](=O)[O-])c1O (stereo not drawn)	PI5P4K alpha inh -58.6, WRN helicase inh-1 inconclusive, POLI inh inconclusive, POLB inh 44.7µM, Pol eta inh-1 28.2µM | Pol kappa inh-2 47.4 | Pol eta inh-2 inconclusive
CC(Sc1oc(-c2cccs2)nc1S(=O)(=O)c1ccccc1)c1ccccc1 (stereo not drawn)	Pol eta inh-1 inconclusive (no result: PI5P4K alpha inh, WRN helicase inh-1)
CCOc1ccc(C(=O)N/N=C/c2ccc(-c3ccc(S(=O)(=O)Nc4ncccn4)cc3)o2)cc1	WRN helicase inh-1 inconclusive, POLI inh 18µM, Pol kappa inh-1 inconclusive, Pol eta inh-1 22µM (no result: PI5P4K alpha inh) | Pol kappa inh-2 24 | Pol eta inh-2 inconclusive
O=c1[nH]c(/C=C\c2ccc(O)c(O)c2)nc(O)c1[N+](=O)[O-]	PI5P4K alpha inh -80, WRN helicase inh-1 inconclusive, POLI inh inconclusive, POLB inh 25µM, Pol kappa inh-1 inconclusive, Pol eta inh-1 inconclusive | Pol kappa inh-2 17 | Pol eta inh-2 76
CC(=O)Oc1cc(C(=O)OCC(=O)N2CCc3ccccc3C2)cc(OC(C)=O)c1OC(C)=O	WRN helicase inh-1 18µM, POLI inh inconclusive, Pol kappa inh-1 40µM, Pol eta inh-1 7.1µM (no result: POLB inh) | Pol kappa inh-2 17 | Pol eta inh-2 inconclusive | WRN helicase inh-2 27µM | TO DNA binding inactive | BLM counter 22µM
Cc1ccc(C)c(NC(=O)Cn2c(=O)n(CC(=O)NCCc3ccccc3)c(=O)c3ccccc32)c1	Pol kappa inh-1 inconclusive (no result: PI5P4K alpha inh, WRN helicase inh-1)
O=C1/C(=C/C=C/c2ccco2)SC(=S)N1c1ccc(O)cc1	PI5P4K alpha inh -102, WRN helicase inh-1 32µM, POLI inh inconclusive, POLB inh 3.2µM, Pol kappa inh-1 7.9µM, Pol eta inh-1 3.5µM | Pol eta inh-2 60 | WRN helicase inh-2 12µM | TO DNA binding inconclusive | BLM counter 8.6µM
CC(=O)c1ccc(NC(=O)Nc2ccc3snnc3c2)cc1	POLI inh 89µM, POLB inh inconclusive, Pol eta inh-1 inconclusive (no result: PI5P4K alpha inh, WRN helicase inh-1) | Pol kappa inh-2 inconclusive
CCn1nc(C)c(CCN(C)C(=O)Nc2cc(Cl)c(OC)cc2OC)c1C	none (no result: PI5P4K alpha inh, WRN helicase inh-1)
Cc1ccc(C)c(/C=C(\C(=O)O)c2ccc(S(=O)(=O)N3CCCCC3)s2)c1	PI5P4K alpha inh inconclusive, POLI inh inconclusive, POLB inh 22µM, Pol kappa inh-1 inconclusive, Pol eta inh-1 50µM | Pol eta inh-2 inconclusive
Cc1ccc(S(=O)(=O)N2[C@@H](c3ccc(Br)cc3)C(C(=O)O)=CC[C@H]2c2ccc(Cl)c(Cl)c2)cc1	Pol eta inh-1 89.1µM (no result: POLB inh) | Pol kappa inh-2 inconclusive
COC(=O)CCC(=O)OC1(C)C(=O)C2=CN(c3ccc(OC)cc3)C(c3ccc(OC)cc3)=CC2=C(Br)C1=O (stereo not drawn)	PI5P4K alpha inh inconclusive, POLI inh inconclusive (no result: POLB inh)
COc1cc(/C=C(\C#N)c2nc3ccc(C)cc3[nH]2)cc([N+](=O)[O-])c1O	PI5P4K alpha inh -88, WRN helicase inh-1 inconclusive, POLI inh inconclusive, POLB inh 45µM, Pol eta inh-1 22µM | Pol kappa inh-2 24 | Pol eta inh-2 76 | WRN helicase inh-2 22µM | TO DNA binding 11µM | BLM counter 12µM
C=CCn1c(SCc2nc3sc(C(=O)O)c(C)c3c(=O)[nH]2)nnc1-c1ccc(C(C)(C)C)cc1	PI5P4K alpha inh -50.9, WRN helicase inh-1 inconclusive, POLI inh inconclusive, POLB inh 22.4µM, Pol kappa inh-1 35.5µM, Pol eta inh-1 7.08µM | Pol kappa inh-2 11.9 | Pol eta inh-2 30.1
